Inconclusive results are not listed. Where a call stands in place of a potency, no number is given. The source made the active and inactive calls. The call rests on the fitted dose curve; in most records, active means well fitted cell-killing curve with a large enough effect in the repeat runs; inconclusive means weak or mixed curves, or effect the other way; inactive means flat fitted curve, though single readings scatter.
Test: qHTS assay to identify small molecule agonists of the TGF-beta/Smad signaling pathway - cell viability counter screen (AID 1346829); further: top concentration of the series differs between compounds; nearly all actives have a fitted effect of over 45% in size
Conditions: SBE-bla HEK293T viability, CellTiter-Glo luminescence, 5 h; series mostly up to 76.8 µM
From the text: National Center for Advancing Translational Sciences [NCATS]
NIH Chemical Genomics Center [NCGC]
U.S. Environmental Protection Agency [EPA]
National Institutes of Environmental Health Sciences [NIEHS]
National Toxicology Program [NTP]
U.S. Food and Drug Administration [FDA]
Transforming growth factor beta (TGF-beta) superfamily consists of a large number of structurally related dimeric proteins that act as hormones or local mediators in regulating a wide range of biological functions. This superfamily includes TGF-betas themselves, the bone morphogenetic proteins (BMPs) and the activins. These ligands induce oligomerization of serine/threonine receptor kinases and phosphorylate the cytoplasmic signaling molecules of Smad protein family. CellSensor SBE-bla HEK 293T cell line (Life Technologies, Carlsbad, CA), responsive to TGF-beta was used to screen Tox21 10K compound library for identification of agonists/antagonists of the Smad signaling pathway. This cell line contains a beta-lactamase reporter gene under control of the Smad binding element (SBE) stably integrated into HEK 293T cells. Also cytotoxicity of the compounds was tested in parallel by measuring the cell viability using CellTiter-Glo assay system in the same wells.
Tox21 Assay Protocol Summary:
SBE-bla HEK 293T cells were dispensed at 4,000/well in 6 uL of assay medium into black wall/clear-bottom 1536-well plates using a Multidrop Combi (ThermoFisher Scientific, Waltham, MA) dispenser. After the assay plates were incubated at 37 C and 5% CO2 for an overnight, 23 nL of compounds dissolved in DMSO, positive controls or DMSO only was transferred to the assay plate by a Pintool station (Kalypsys, San Diego, CA). The assay plates were incubated at 37 C and 5% CO2 for 5 hr. One uL of LiveBLAzer B/G FRET substrate (Life Technologies) was added using a Flying Reagent Dispenser (FRD, Aurora Discovery, San Diego, CA) and the plates were incubated at room temperature for 2 hr. Fluorescence intensity (405 nm excitation, 460 nm and 530 nm emissions) was measured using an Envision plate reader (PerkinElmer, Shelton, CT). For cytotoxicity read, 4 uL of CellTiter-Glo reagent (Promega Corporation, Madison, WI) was added to each well of the assay plates using FRD. After 30min incubation at room temperature, the luminescence intensity was measured using ViewLux plate reader (PerkinElmer).

Q: Which Potency does the source give for `CC(=O)NS(=O)(=O)c1ccc(N)cc1` here?
A: inactive

Q: With `CC(=O)OCC(COC(C)=O)OC(C)=O` as the molecule, how does the Potency read?
A: inactive

Q: With `O=C(O)CCCCCCCC(=O)O` as the molecule, how does the Potency read?
A: inactive

Q: For `CCCN(CCC)S(=O)(=O)c1ccc(C(=O)O)cc1`, which Potency is on record?
A: inactive

Q: For `CC1(C)[C@@H]2CC[C@@]1(C)C(=O)C2`, which Potency is on record?
A: inactive

Q: With `O=C(O)C(=O)O` as the molecule, how does the Potency read?
A: inactive

Q: With `Cn1c(=O)c2[nH]cnc2n(C)c1=O` as the molecule, how does the Potency read?
A: inactive

Q: Which Potency does the source give for `Cc1ccc(S(=O)(=O)NC(=O)NN2CCCCCC2)cc1` here?
A: inactive

Q: Which Potency does the source give for `O=S(=O)(O)c1ccc2cc(O)ccc2c1` here?
A: inactive

Q: With `O=C(O)/C=C\C(=O)O` as the molecule, how does the Potency read?
A: inactive

Q: For `Cc1ccccc1C(OCCN(C)C)c1ccccc1` (stereo not given), which Potency is on record?
A: inactive

Q: For `O=C(c1ccccc1)C(O)c1ccccc1` (stereo not given), which Potency is on record?
A: inactive

Q: Which Potency does the source give for `CCCCC(CC)COC(=O)/C=C/c1ccc(OC)cc1` (stereo not given) here?
A: inactive

Q: With `O=C(O)CS` as the molecule, how does the Potency read?
A: inactive

Q: With `O=C(O)c1cc(N=Nc2ccc(S(=O)(=O)Nc3ccccn3)cc2)ccc1O` as the molecule, how does the Potency read?
A: inactive

Q: For `NC(=O)c1ccccc1O`, which Potency is on record?
A: inactive

Q: For `Nc1ccc(S(=O)(=O)Nc2nccs2)cc1`, which Potency is on record?
A: inactive

Q: With `C/C=C/c1ccc(OC)cc1` as the molecule, how does the Potency read?
A: inactive

Q: For `C1N2CN3CN1CN(C2)C3`, which Potency is on record?
A: inactive

Q: Which Potency does the source give for `Cc1cn([C@H]2C[C@H](N=[N+]=[N-])[C@@H](CO)O2)c(=O)[nH]c1=O` here?
A: inactive

Q: With `Cc1cc(=O)n(-c2ccccc2)n1C` as the molecule, how does the Potency read?
A: inactive

Q: With `CCCC(CCC)C(=O)O` as the molecule, how does the Potency read?
A: inactive

Q: For `NC(N)=O`, which Potency is on record?
A: inactive

Q: For `CC(O)CO` (stereo not given), which Potency is on record?
A: inactive

Q: With `COc1ccc2[nH]cc(CCNC(C)=O)c2c1` as the molecule, how does the Potency read?
A: inactive

Q: With `CCOc1ccc(NC(=O)CC(C)O)cc1` (stereo not given) as the molecule, how does the Potency read?
A: inactive

Q: For `NS(=O)(=O)c1cc(C(=O)O)c(NCc2ccco2)cc1Cl`, which Potency is on record?
A: inactive

Q: With `NC(=O)c1cnccn1` as the molecule, how does the Potency read?
A: inactive

Q: With `CC(C)(Oc1ccc(C2CC2(Cl)Cl)cc1)C(=O)O` (stereo not given) as the molecule, how does the Potency read?
A: inactive

Q: With `CC(O)CN(CCN(CC(C)O)CC(C)O)CC(C)O` (stereo not given) as the molecule, how does the Potency read?
A: inactive

Q: With `Nc1ccc(O)c(C(=O)O)c1` as the molecule, how does the Potency read?
A: inactive

Q: Which Potency does the source give for `C[C@]12C=CC(=O)C=C1CC[C@@H]1[C@@H]2[C@@H](O)C[C@@]2(C)[C@H]1CC[C@]2(O)C(=O)CO` here?
A: inactive

Q: Which Potency does the source give for `CCC1(c2ccccc2)C(=O)NCNC1=O` here?
A: inactive

Q: For `O=C(O)CCC(=O)O`, which Potency is on record?
A: inactive

Q: For `NNC(=O)c1ccncc1`, which Potency is on record?
A: inactive

Q: Which Potency does the source give for `Nc1ccn([C@H]2CC[C@@H](CO)O2)c(=O)n1` here?
A: inactive

Q: With `Nc1ccc(C(=O)O)cc1` as the molecule, how does the Potency read?
A: inactive

Q: For `Cn1cc[nH]c1=S`, which Potency is on record?
A: inactive

Q: Which Potency does the source give for `Cc1ccc(C)c(OCCCC(C)(C)C(=O)O)c1` here?
A: inactive

Q: For `Cc1cc(=O)[nH]c(=S)[nH]1`, which Potency is on record?
A: inactive

From PubChem BioAssay (Tox21)
